Pf apPOL block: Pf-apPOL DNA polymerase inhibition; inhibition, % at 10 µM; Recombinant Pf-apPOL, molecular beacon fluorescence, 1.5 h; hit rate 0.25% among 210,000
mHTT-CaM PPI inh: mHTT-calmodulin interaction abrogation | P42858 | AlphaScreen His-mHTT/GST-CaM binding, luminescence | inhibition, % at 15 µM | hit rate 3.6% among 190,000 | AID 1671202;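 note: 0% = both proteins with DMSO and 100% = one protein alone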
* = called active by the depositor. This is a sample that favours compounds with a hit; in the whole collection about 3.6% have one here. Cut-off read from the data, not from the text of the source: active = inhibition above about 50%; inactive = the rest.

Results for Cc1nc2ccccc2n1CC(O)COc1ccccc1Cl (configuration not stated) ?
Pf apPOL block: -5; mHTT-CaM PPI inh: 58*

How did CC(=O)Nc1ccc(NC(=O)CCc2c[nH]c3ccccc23)cc1 do in these assays?
Pf apPOL block: -9; mHTT-CaM PPI inh: 10

What do the screens show for `Cc1ccc(C(=O)Nc2cccc(-c3nc4ccccc4s3)c2C)cc1[N+](=O)[O-]`?
Pf apPOL block: 2; mHTT-CaM PPI inh: 5

Results for N=C1NC(=O)/C(=C/c2ccc(-c3ccc(Cl)cc3Cl)o2)S1 ?
Pf apPOL block: -2; mHTT-CaM PPI inh: 7

Results for CC(=O)Oc1ccc2c(=O)c(Oc3ccccc3Br)c(C(F)(F)F)oc2c1 ?
Pf apPOL block: 0; mHTT-CaM PPI inh: 52*

Results for O=C1Nc2ccc(Br)cc2/C1=C/c1ccc(Br)cc1 ?
Pf apPOL block: 2; mHTT-CaM PPI inh: 35

How did COc1cccc(N2COc3cc(C)c(Cl)c(C)c3C2)c1 do in these assays?
Pf apPOL block: -4; mHTT-CaM PPI inh: 98*

How did O=C1c2cccc(N3CCOCC3)c2C(=O)c2cccc(Cl)c21 do in these assays?
Pf apPOL block: -71; mHTT-CaM PPI inh: 84*

Results for O=C(Nc1c2c(nn1-c1ccc(F)cc1)CS(=O)C2)C1CCCCC1 (configuration not stated) ?
Pf apPOL block: -7; mHTT-CaM PPI inh: -8

Results for CCN1CCN(c2nc(-c3ccccc3O)nc3ccccc23)CC1 ?
Pf apPOL block: 2; mHTT-CaM PPI inh: 7

How did CCn1cc2c3c(cccc31)CN(C(=O)NC(C)C)CC2 do in these assays?
Pf apPOL block: -6; mHTT-CaM PPI inh: -5

How did Fc1ccc(-c2cc3n(n2)CCCN(Cc2cccc(F)c2)C3)cc1 do in these assays?
Pf apPOL block: -5; mHTT-CaM PPI inh: 92*

Results for CC[C@H]1C(c2ccc(F)cc2)=NN(c2ccccc2)[C@@H]1CO ?
Pf apPOL block: -6; mHTT-CaM PPI inh: -58

Results for COc1cccc(COC2CCCN(C(=O)c3cccs3)C2)c1 (configuration not stated) ?
Pf apPOL block: -3; mHTT-CaM PPI inh: -4

How did O=[N+]([O-])c1cc(Cl)ccc1Sc1ccccc1 do in these assays?
Pf apPOL block: 7

Results for Cc1ccc(C(C)C)c(OCC(C)CNCC2CCCO2)c1 (configuration not stated) ?
Pf apPOL block: 3; mHTT-CaM PPI inh: -1

What do the screens show for `COc1ccc(C2CC(c3ccc(Cl)c(Cl)c3)Nc3nc(N)nn32)cc1OC` (configuration not stated)?
Pf apPOL block: 2; mHTT-CaM PPI inh: 29

How did COc1ccc(CN2COc3ccc4c(c3C2)OC(=Cc2cccnc2)C4=O)cc1 do in these assays?
Pf apPOL block: -8; mHTT-CaM PPI inh: -2

What do the screens show for `Cc1ccc(C(=O)ON=C2CCN(Cc3ccccc3)CC2)cc1`?
Pf apPOL block: -4; mHTT-CaM PPI inh: -3

How did CN1CCN(c2ncncc2N2CCC(C(=O)NCc3ccc(Cl)cc3)CC2)CC1 do in these assays?
Pf apPOL block: -3; mHTT-CaM PPI inh: 98*

What do the screens show for `CC(=O)N1CCc2[nH]c3ccc(C(=O)N4CCCC4)cc3c2C1`?
Pf apPOL block: 0; mHTT-CaM PPI inh: 61*

Results for CN(C)c1ccc(CNc2ccc3c(c2)ncn3C(C)(C)C)cc1 ?
Pf apPOL block: -4; mHTT-CaM PPI inh: 78*

Results for O=C(CNc1ccccc1Cl)c1ccccc1 ?
Pf apPOL block: 1; mHTT-CaM PPI inh: 100*

What do the screens show for `COc1cc(C(CCN2CCCC(C)C2)c2c(OC)cc(OC)c3c(C)cc(=O)oc23)cc(OC)c1OC` (configuration not stated)?
Pf apPOL block: -11; mHTT-CaM PPI inh: 14

Results for Cc1ccc(/C=C2\C(=O)Nc3ccc(Br)cc32)cc1 ?
Pf apPOL block: -9; mHTT-CaM PPI inh: 43

Results for O=[N+]([O-])c1cc(S(=O)(=O)N2CCc3ccccc32)ccc1N1CCc2ccccc21 ?
Pf apPOL block: 28; mHTT-CaM PPI inh: 74*

How did Cc1ccc(-c2nc3ncccc3o2)cc1NC(=O)COc1ccc(Cl)cc1 do in these assays?
Pf apPOL block: 91*; mHTT-CaM PPI inh: 1

How did COc1cc(NC(=O)Cn2nc(C(F)(F)F)c(Br)c2C)c(OC)cc1Cl do in these assays?
Pf apPOL block: -1; mHTT-CaM PPI inh: -4

How did COc1ccc(C2C3=C(CC(C)(C)CC3=O)OC3=C2C(=O)CC(C)(C)C3)cc1OC do in these assays?
Pf apPOL block: 2; mHTT-CaM PPI inh: -3

Results for Cc1ccc(C2=N/C(=C\c3ccccc3Br)C(=O)O2)cc1[N+](=O)[O-] ?
Pf apPOL block: 2; mHTT-CaM PPI inh: 0

What do the screens show for `COc1ccc(OC)c(C2C3=C(Nc4c2c(=O)n(C)c(=O)n4C)c2ccccc2C3=O)c1` (configuration not stated)?
Pf apPOL block: -6; mHTT-CaM PPI inh: -1

Results for CC(C)N(Cc1c[nH]c2ccccc12)C(=O)Nc1ccc(Cl)c(Cl)c1 ?
Pf apPOL block: -16; mHTT-CaM PPI inh: 68*

How did COCCNC(=O)C1CCN(c2nccnc2Sc2cccc(C)c2)CC1 do in these assays?
Pf apPOL block: -3; mHTT-CaM PPI inh: 2

How did Cc1ccc(OCC(=O)N2CCN(c3nc(CN4CCCCC4)cs3)CC2)cc1 do in these assays?
Pf apPOL block: 1; mHTT-CaM PPI inh: 38

What do the screens show for `O=C(c1ccc(C(F)(F)F)cc1)N1CCC(=O)N([C@H](COCc2ccc(Cl)cc2)Cc2ccccc2)CC1`?
Pf apPOL block: -7; mHTT-CaM PPI inh: 100*

How did COc1ccccc1C(=O)Nc1ccc(NC(=O)c2ccc(Cl)cc2Cl)cc1 do in these assays?
Pf apPOL block: -17; mHTT-CaM PPI inh: -3

What do the screens show for `O=C(CSCc1ccccc1)NC1Cc2ccccc2C1`?
Pf apPOL block: -12

Results for Cc1cccc2nc3c(nc12)C(=O)c1ccccc1C3=O ?
Pf apPOL block: -6; mHTT-CaM PPI inh: 2

Results for COc1cccc2cc(C(=O)Nc3nnc(Cc4ccc(Cl)s4)o3)oc12 ?
Pf apPOL block: -12; mHTT-CaM PPI inh: -8

What do the screens show for `CCn1c2ccccc2c2cc(C(C)=O)ccc21`?
Pf apPOL block: -6; mHTT-CaM PPI inh: -14

Results for CCC(C)NC(=O)c1csc(-c2ccncc2)n1 (configuration not stated) ?
Pf apPOL block: 0; mHTT-CaM PPI inh: -5

How did Cc1nc2c(NC(=O)c3ccc(Cl)cc3)cccn2n1 do in these assays?
Pf apPOL block: 0; mHTT-CaM PPI inh: -2

How did Oc1ccc(Nc2nc(NCc3ccco3)c3ccccc3n2)cc1 do in these assays?
Pf apPOL block: -1; mHTT-CaM PPI inh: 53*

How did Cc1ccc2c(c1)/C(=C/c1ccc(Cl)cc1)C(=O)N2 do in these assays?
Pf apPOL block: -2; mHTT-CaM PPI inh: 36

Results for O=[N+]([O-])c1ccccc1S(=O)(=O)NCCCCNS(=O)(=O)c1ccccc1[N+](=O)[O-] ?
Pf apPOL block: -1; mHTT-CaM PPI inh: 17

What do the screens show for `Cc1cccc(NC(c2ccccn2)c2ccc3ccc(C)nc3c2O)n1` (configuration not stated)?
Pf apPOL block: -3; mHTT-CaM PPI inh: 99*

How did Cc1cc2c(cc1C)NC(c1ccc(F)cc1)C1=C(CC(C)(C)CC1=O)N2 (configuration not stated) do in these assays?
Pf apPOL block: -16; mHTT-CaM PPI inh: 20

Screening results from PubChem BioAssay.
